From PubChem BioAssay AID1159580 (chemical genetic matrix, 2015)
Among all 5,500 compounds or so, about 2,000 (36%) were called active. About 18% were inconclusive and are not listed. Cut-off read from the data, not from the text of the source: active = normalized growth mostly below about 0.91 (no sharp cut-off); inconclusive = no clear call, values can overlap the other calls; inactive = mostly above about 0.92. The list shows a part of the results.

Assay: chemical genetic growth profiling, strain panel (AID 1159580);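 note: tested at 20 µM; growth read once vehicle control cultures reached saturation at 30 °C; 1 = growth at the plate median or of vehicle wells; lower values mean less growth of the strain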
Conditions: S. cerevisiae deletion strains, growth OD

Measured: normalized growth

COc1cc([C@@H]2c3cc4c(c(O)c3C[C@H]3COC(=O)[C@@H]32)OCO4)cc(OC)c1OC
inactive: locus YAL013W, strain DEP1, hits give low values 0.986 | locus YAL021C, strain ccr4, hits give low values 0.995 | locus YAL026C, strain drs2, hits give low values 0.992 | locus YAL030W, strain snc1, hits give low values 0.986 | locus YBL061C, strain skt5, hits give low values 0.994 | locus YBR009C, strain hhf1, hits give low values 0.993 | locus YBR021W, strain FUR4, hits give low values 1 | locus YBR023C, strain chs3, hits give low values 0.999 | locus YBR171W, strain sec66, hits give low values 0.971 | locus YBR229C, strain ROT2, hits give low values 0.985 | locus YBR231C, strain swc5, hits give low values 0.977 | locus YBR279W, strain paf1, hits give low values 0.994 | locus YCL011C, strain gbp2, hits give low values 0.996 | locus YCL016C, strain dcc1, hits give low values 1 | locus YCL029C, strain bik1, hits give low values 0.978 | locus YCL069W, strain vba3, hits give low values 1 | locus YCR088W, strain abp1, hits give low values 0.984 | locus YDL005C, strain med2, hits give low values 0.979 | locus YDL035C, strain GPR1, hits give low values 0.981 | locus YDL040C, strain nat1, hits give low values 0.994 | locus YDL074C, strain BRE1, hits give low values 1.05 | locus YDL101C, strain DUN1, hits give low values 0.985 | locus YDL134C, strain PPH21, hits give low values 0.997 | locus YDL185W, strain tfp1, hits give low values 0.959 | locus YDL192W, strain arf1, hits give low values 0.972 | locus YDR001C, strain nth1, hits give low values 0.988 | locus YDR069C, strain doa4, hits give low values 0.981 | locus YDR101C, strain arx1, hits give low values 0.995 | locus YDR137W, strain rgp1, hits give low values 0.993 | locus YDR150W, strain NUM1, hits give low values 0.973 | locus YDR159W, strain sac3, hits give low values 0.967 | locus YDR162C, strain NBP2, hits give low values 0.998 | locus YDR195W, strain ref2 0.93 | locus YDR297W, strain sur2, hits give low values 0.976 | locus YDR318W, strain mcm21, hits give low values 0.986 | locus YDR334W, strain swr1, hits give low values 0.987 | locus YDR335W, strain msn5, hits give low values 1 | locus YDR388W, hits give low values 0.991 | locus YDR392W, strain spt3, hits give low values 0.924 | locus YDR502C, strain sam2, hits give low values 0.983 | locus YEL003W, strain gim4, hits give low values 0.983 | locus YEL037C, strain rad23, hits give low values 0.993 | locus YEL061C, strain CIN8 (second series), hits give low values 1 | locus YEL061C, strain CIN8, hits give low values 0.99 | locus YER015W, strain faa2, hits give low values 1 | locus YER016W, strain bim1, hits give low values 0.979 | locus YER110C, hits give low values 0.971 | locus YER111C, strain swi4, hits give low values 0.989 | locus YER155C, strain BEM2 (second series), hits give low values 0.96 | locus YER155C, strain BEM2, hits give low values 0.994 | locus YER167W, strain BCK2, hits give low values 0.976 | locus YFR010W, strain ubp6, hits give low values 0.995 | locus YGL078C, strain dbp3, hits give low values 0.986 | locus YGL086W, strain mad1, hits give low values 0.982 | locus YGL167C, strain pmr1, hits give low values 0.991 | locus YGL173C, strain kem1, hits give low values 0.98 | locus YGL227W, strain vid30, hits give low values 0.983 | locus YGL240W, strain doc1, hits give low values 0.961 | locus YGL248W, strain PDE1, hits give low values 0.988 | locus YGL253W, strain hxk2, hits give low values 0.994 | locus YGR078C, strain PAC10, hits give low values 1.03 | locus YGR135W, strain pre9, hits give low values 1.02 | locus YGR229C, strain SMI1, hits give low values 1.05 | locus YGR252W, strain gcn5, hits give low values 1.04 | locus YHR013C, strain ard1, hits give low values 1 | locus YHR027C, strain rpn1, hits give low values 0.976 | locus YHR030C, strain SLT2, hits give low values 0.979 | locus YHR079C, strain IRE1 (second series), hits give low values 0.983 | locus YHR094C, strain hxt1, hits give low values 0.974 | locus YHR129C, strain ARP1, hits give low values 0.993 | locus YHR142W, strain chs7, hits give low values 1.02 | locus YHR200W, strain rpn10, hits give low values 0.975 | locus YIL066C, strain RNR3, hits give low values 0.983 | locus YIL073C, strain SPO22, hits give low values 0.923 | locus YIL125W, strain kgd1, hits give low values 0.986 | locus YIR030C, strain dcg1, hits give low values 0.982 | locus YJL092W, strain hpr5, hits give low values 0.999 | locus YJL095W, strain BCK1 (second series), hits give low values 0.987 | locus YJL095W, strain BCK1, hits give low values 1.05 | locus YJL115W, strain asf1, hits give low values 0.987 | locus YJL129C, strain trk1, hits give low values 0.962 | locus YJL134W, strain LCB3, hits give low values 0.982 | locus YJL154C, strain vps35, hits give low values 0.987 | locus YJL164C, strain tpk1, hits give low values 1 | locus YJL166W, strain qcr8, hits give low values 0.995 | locus YJL168C, strain set2, hits give low values 0.985 | locus YJL187C, strain SWE1 (second series), hits give low values 1.01 | locus YJL187C, strain SWE1, hits give low values 0.983
